Test results: PubChem BioAssay AID624202 (National Center for Advancing Translational Sciences (NCATS), 2012)
Out of some 380,000 compounds screened, about 4,000 (1.1%) were called active. Where a call stands in place of a potency, no number is given. Another 3% or so got no clear call; they are omitted. The call rests on the fitted dose curve; in most records, active means well fitted activation curve with a large enough effect; inconclusive means small, poorly fitted or top-dose-only effect; inactive means no such curve, though single readings can be large or run the other way. The full list was thinned out, with actives kept by preference.
Potency means the concentration at half of the fitted maximal effect.

Test: qHTS Assay to Identify Small Molecule Activators of BRCA1 Expression; further: nearly all actives have a fitted effect of over 80% in size
Conditions: MCF7-BRCA1-FFLuc reporter, luminescence, 48 h; series mostly up to 46.1 µM
Description: Functionally, BRCA1 has been implicated in a wide array of cellular activities, including DNA damage repair, cell-cycle checkpoint control, growth inhibition, apoptosis, transcriptional regulation, chromatin remodeling, protein ubiquitylation, and mammary stem cell self-renewal and differentiation. Reduction in BRCA1 levels is associated with an increase in tumor growth and resistance to anti-estrogenic agents, such as tamoxifen, while an increase in BRCA1 expression leads to cell growth arrest and apoptosis. […] The frequent loss of BRCA1 expression in invasive breast cancers in the absence of somatic mutation has been attributed to numerous mechanisms, including hypermethylation of the BRCA1 promoter, exaggerated ubiquitylation of BRCA1 protein, and improper intracellular localization. […] Basal-like breast cancers (BLBCs) are associated with an aggressive clinical course, resistance to chemotherapy, and typically lack expression of estrogen receptor (ER), progesterone receptor (PR), and epidermal growth factor receptor 2 (HER2). BLBCs account for 10-17% of all breast cancers, have few therapeutic options, and are considered the biggest unmet need in the treatment of breast cancer. Conversely, tumors which maintain expression of functional BRCA1 are almost uniformly luminal type cancers, and are accordingly associated with more indolent clinical courses, responsiveness to endocrine therapies, and improved survival.
As such, it is possible that an increase in BRCA1 expression would enable cellular differentiation and restore tumor suppressor function, resulting in delayed tumor growth and less aggressive, more treatable breast cancers. The long term goal of this proposal is to develop a novel prevention or therapeutic agent for breast cancer patients. To accomplish this goal, the overall objective of this proposal is to access the resources provided by the NIH Molecular Libraries Roadmap Initiative and the Molecular Libraries Probe Production Centers Network (MLPCN) to discover and develop new chemical activator probes that will increase BRCA1 expression and function.
NIH Molecular Libraries Probe Production Network [MLPCN]
NIH Chemical Genomics Center [NCGC]
PI Name: Lisa Harlan-Williams, University of Kansas Medical Center
5microl of MCF7-BRCA1-FFLuc cell suspension (400 cells/microl in phenol-red free MEM) are dispensed into Greiner white solid bottom 1536-well assay plates, yielding a final well density of 2000 cells/well. Plates are incubated for 2 hours at 37 degrees C in 5% humidified CO2 to allow cell attachment. Compounds are then transferred via Kalypsys pin tool equipped with 1536-pin array (10nl slotted pins, V&P Scientific, San Diego, CA). The plates are then incubated at 37 degrees C in 5% humidified CO2 for 48 hours. The NCGC in-house luciferase substrate reagent, Buglite, is then added (2.5microl) and plates incubated for 15 minutes, before being transferred to a ViewLux high-throughput CCD imager (PerkinElmer) wherein single end-point measurements of luminescence are acquired using a clear filter. The positive control compound, genistein, will be pinned into dedicated control columns on each plate, including a 16-point 1:3 titration in duplicate, as well as a 10microM maximum activation control, allowing for the normalization of screening activity. DMSO will be pinned into a separate column as a negative control.
All screening operations will be performed on a fully integrated robotic system (Kalypsys, San Diego, CA) containing one RX-130 and two RX-90 anthropomorphic robotic arms (Staubli, Duncan, SC). Library plates will be screened starting from the lowest and proceeding to the highest concentration. Vehicle-only plates, with DMSO being pin-transferred to columns 5-48, will be inserted uniformly at the beginning and the end of each library in order to monitor and record any shifts in the background, which can be affected by reagent dispensers or loss in enzyme activity over time. […]
For O=C(CCS(=O)(=O)c1ccccc1)NC1CCCC1, the Potency was 10 µM (active).
For Fc1cccc(Cl)c1COc1ccc(-c2nnco2)cc1, the Potency was “inactive”.
In the case of O=C(NC1CCCC1)C(=O)c1c[nH]c2ccccc12, the Potency was 11.2 µM (active).
For COc1ccc(C2Nc3ccc(NC(=O)COC(C)=O)cc3C(=O)N2Cc2ccccc2)cc1COc1ccc(NC(C)=O)cc1 (stereo unspecified), the Potency was “inactive”.
In the case of Cc1ccc(NC(=O)CN2C(=O)CC(C)Sc3ccccc32)c(C)c1 (stereo unspecified), the Potency was “inactive”.
For O=C(c1ccco1)N(Cc1cccs1)c1ccc(O)cc1, the Potency was “inactive”.
For COc1ccccc1CNC(=O)CCCn1c(=O)c2ccccc2n(CC(=O)Nc2ccc(C)cc2Cl)c1=O, the Potency was “inactive”.
With COc1cccc2sc3cc(NCC[C@@H]4CCCN4C)ccc3c(=O)c12 the Potency was 11.2 µM (active).
In the case of O=C(NCCc1ccccc1)Oc1ccc(Cl)cc1, the Potency was 12.6 µM (active).
For O=C(CC(c1cccs1)N1Cc2ccccc2C1=O)Nc1ccc(F)cc1F (stereo unspecified), the Potency was “inactive”.
In the case of O=C(Cc1cccc2ccccc12)NNC(=O)Nc1ccc(Cl)cc1, the Potency was “inactive”.
For COC(=O)c1ccc(C2C(C(=O)Nc3ccccc3)=C(C)Nc3nc4ccccc4n32)cc1 (stereo unspecified), the Potency was “inactive”.
For COc1ccc(NCCc2ccccn2)cc1, the Potency was 12.6 µM (active).
In the case of Cc1cccc(-c2nnc(SC(C)C(=O)Nc3ccccc3)n2C)c1 (stereo unspecified), the Potency was “inactive”.
In the case of Cc1sc2ncnc(N3CCC(C(=O)Nc4nc5ccc(Cl)cc5s4)CC3)c2c1C, the Potency was “inactive”.
With Cc1ccc(-c2nc(C#N)c(NCCCn3ccnc3)o2)cc1 the Potency was 4.47 µM (active).
For C/C(=N\NC(=S)Nc1ccc(C)cc1)c1cc2ccccc2o1, the Potency was “inactive”.
In the case of CCOc1ccc(CCNC(=O)c2c(C)oc3ncn(C)c(=O)c23)cc1, the Potency was “inactive”.
With C/C(=C\C(=O)c1cccnc1)Nc1ccc(C)c(C)c1 the Potency was 12.6 µM (active).
For Cc1ccc(-c2nnc(SCc3ccccc3C)o2)cc1, the Potency was 11.2 µM (active).
For CCN(CC)C(=O)c1nc[nH]c1C(=O)N(C)Cc1ccccc1, the Potency was “inactive”.
For O=c1cc2nc(-c3ccccc3)nc(SCCOc3ccc(Cl)cc3)n2[nH]1, the Potency was “inactive”.
In the case of Nc1ccc(/C=C/c2ccnc3ccccc23)c([N+](=O)[O-])c1, the Potency was “inactive”.
For CC1=C(C(=O)OCc2ccc(C)cc2)C(c2c(Cl)cccc2Cl)CC(=O)N1 (stereo unspecified), the Potency was “inactive”.
For Cc1ccn(-c2cccc(-n3ccc(C)n3)n2)n1, the Potency was 12.6 µM (active).
In the case of COC(=O)c1ccccc1NC(=O)c1cnn(-c2ccc(F)cc2)c1-n1cccc1, the Potency was “inactive”.
For COc1ccccc1C(=O)Nn1cnnc1, the Potency was “inactive”.
For Cc1cccc(N2O[C@H]3C=CC2CCCC3)n1, the Potency was “inactive”.
In the case of O=C(Nc1ccccc1)c1ccc2c(c1)OCO2, the Potency was 10 µM (active).
For CCCCNC(=O)c1ccc2c(c1)NC(=O)C(C(C)C)N2 (stereo unspecified), the Potency was “inactive”.
With CCOC(=O)c1ccc(N2C(=O)c3n[nH]c(-c4ccco4)c3C2c2ccc(O)cc2)cc1 (stereo unspecified) the Potency was “inactive”.
For CN(C(=O)CSc1nnc(-c2c[nH]c3ccccc23)o1)C1CCS(=O)(=O)C1 (stereo unspecified), the Potency was “inactive”.
In the case of Cc1noc(C)c1CSCC(=O)Nc1nc2ccc(Oc3ccccc3)cc2s1, the Potency was “inactive”.
In the case of CCC1=Nc2cc(C(=O)NCC(C)c3ccccc3)ccc2Sc2ccc(C)cc21 (stereo unspecified), the Potency was “inactive”.
For Cc1nn2cc(-c3ccc(Cl)cc3)cnc2c1Br, the Potency was 8.91 µM (active).
In the case of O=C(Nc1cccc(F)c1)[C@@H]1CCCN1, the Potency was “inactive”.
For CC(=O)Oc1ccc(C(=O)Nc2nccs2)cc1, the Potency was 11.2 µM (active).
For CCOC(=O)c1ccc(NC(=O)C2CC(=O)NC(=Nc3ccc(C)c(C)c3)S2)cc1 (stereo unspecified), the Potency was “inactive”.
For COc1ccc(CN2C(=O)C(NC(=O)c3cccc(C)c3)(C(F)(F)F)N=C2c2ccccc2)cc1 (stereo unspecified), the Potency was “inactive”.
With CCc1ccccc1OCC(=O)Nc1ccc2c(c1)OCCO2 the Potency was “inactive”.
For CC(=O)c1cc(-c2ccccc2)n(CCC(=O)NC2CCCCCC2)c1C, the Potency was “inactive”.
In the case of CCOC(=O)c1cccc(NC(=O)c2cc(S(=O)(=O)N3CCCC(C)C3)cn2C)c1 (stereo unspecified), the Potency was “inactive”.
For COc1ccc(Nc2ncc(C(=O)Nc3cc(C)ccc3OC)c3ccccc23)cc1, the Potency was “inactive”.
With O=C(Nc1cccc2cccnc12)C(F)(F)F the Potency was “inactive”.
For CCc1ccc(CNC(=O)c2cc3c(=O)n(CC)c4ccccc4c3s2)cc1, the Potency was “inactive”.
In the case of CC(C)c1ccc(NC(=O)CN(C)S(=O)(=O)c2ccc3c(c2)c(=O)n(C)c(=O)n3C)cc1, the Potency was “inactive”.
For COc1cc2nc(SCc3ccc(F)cc3)n3nc(CCn4c(C)nc5ccccc54)nc3c2cc1OC, the Potency was “inactive”.
With CCC(=O)N1N=C(c2ccc(OC)cc2)CC1c1cn(-c2ccccc2)nc1-c1cccs1 (stereo unspecified) the Potency was “inactive”.
For CCCCCCC1(C)NC(c2ccc3c(c2)OCO3)=CC(c2ccccc2O)N1 (stereo unspecified), the Potency was “inactive”.
With CCS(=O)(=O)n1nc(-c2ccc(OC)cc2)nc1SC the Potency was “inactive”.
For COc1cccc(C(=O)c2sc3nc(-c4ccccc4)cc(C(F)(F)F)c3c2N)c1, the Potency was “inactive”.
For O=C(NC1CCCCC1)c1ccc2c(c1)N(Cc1ccc(Cl)cc1)C(=O)c1ccccc1S2=O (stereo unspecified), the Potency was “inactive”.
For CN(C)C1=C2C=CC=CC2/C(=C2/C=Cc3ccccc32)C=C1 (stereo unspecified), the Potency was “inactive”.
With CN(CCOc1ccc(CC2SC(=O)NC2=O)cc1)c1ccccn1 (stereo unspecified) the Potency was “inactive”.
For Cc1ccc(C(=O)Nc2ccc(OCc3cc(=O)n4c(C)csc4n3)cc2)cc1, the Potency was “inactive”.
For O=C(c1ccc2c(c1)N(Cc1ccc(Cl)cc1)C(=O)c1ccccc1S2(=O)=O)N1CCCCC1, the Potency was “inactive”.
In the case of Cc1cc2ccccc2n1CCNC(=O)c1ccc(F)cc1, the Potency was “inactive”.
For CCc1ccccc1NC(=O)c1cc(-c2ccc3c(c2)OCO3)on1, the Potency was “inactive”.
With COc1ccc(CNc2nc(-c3ccccc3)nn2C(=O)c2ccccc2OC)cc1 the Potency was “inactive”.
With COc1ccc(-n2c(SCC(N)=O)nc3c(oc4ccccc43)c2=O)cc1 the Potency was “inactive”.
For Cc1ccc(S(=O)(=O)n2nc(C)c(S(=O)(=O)N3CCCCCC3)c2C)cc1, the Potency was “inactive”.
For O=C(CSc1n[nH]c(-c2cccs2)n1)N1CCCCC1, the Potency was “inactive”.
In the case of CCOC(=O)CNc1nc(Cl)nc(Nc2ccc(OC)cc2OC)n1, the Potency was “inactive”.
With O=C(Nc1ccc(O)cc1)c1ccc(NC(=O)c2ccco2)cc1 the Potency was 3.16 µM (active).
For CCS(=O)(=O)N1CCc2cc(C(=O)NCc3ccc(C)cc3)ccc21, the Potency was “inactive”.
With COc1ccc(-c2nc3ccccc3s2)cc1NC(=O)COc1ccccc1C the Potency was “inactive”.
With Cc1cc(C)cc(-n2ccnc2SCC(=O)Nc2nc3ccccc3s2)c1 the Potency was “inactive”.
With Cc1cccc(OCC(=O)OCC(=O)Nc2ccc(Cl)cn2)c1 the Potency was “inactive”.
For CCCCCCOC(=O)NCC(O)c1ccccc1 (stereo unspecified), the Potency was 2.82 µM (active).
With CN(C)Cc1c(O)ccc2c(=O)c(-c3ccccc3Cl)coc12 the Potency was “inactive”.
In the case of Cc1cc(/C=C2/SC(=O)N(CC(=O)OC(C)C)C2=O)c(C)n1C, the Potency was 2.51 µM (active).
